Measurements published in PubChem BioAssay.
Several values for one entry are separate records, joined by “and”; a condition that tells them apart may be missing. Equal entries are not always repeated. Inconclusive results are not listed. Activity calls are given as the source filed them.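 How the source made its calls, unless noted: active means compounds whose cell count with miR-34 switched on is under 0.7 times the count with it off; inactive means the rest.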 Peptide text beside a SMILES is read from it. * marks the point of attachment. CH2Cl = ClC*

Key:
[1] = sensitizers of A549 cells to miR-34 induction, primary screen, imaging, A549 dox-inducible miR-34, nuclei and caspase counts (AID 1347080); details: A549 miR-34 inducible, Hoechst nuclei count, 48 h
[2] = inhibitors of Cryptococcus chitosan production, flow cytometry, Cibacron Brilliant Red staining (AID 1347148; call rule not given here;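 further: compound exposure lasted three days at 37 degrees C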); details: Cryptococcus neoformans chitosan, stronger effect = lower value; at 10 µM unless noted
[3] = target: ATP-dependent translocase ABCB1 (Homo sapiens) (UniProt P08183); assay: MDR1 (ABCB1) efflux transporter inhibition, cell-based (AID 377; in the data active means fluorescence slope change above about 50%); details: MDR1-expressing cells, fluorescent substrate accumulation slope; stronger effect = higher value; concentration not given here
ATP-dependent translocase ABCB1 (Homo sapiens), sequence (P08183 whole entry, looked up): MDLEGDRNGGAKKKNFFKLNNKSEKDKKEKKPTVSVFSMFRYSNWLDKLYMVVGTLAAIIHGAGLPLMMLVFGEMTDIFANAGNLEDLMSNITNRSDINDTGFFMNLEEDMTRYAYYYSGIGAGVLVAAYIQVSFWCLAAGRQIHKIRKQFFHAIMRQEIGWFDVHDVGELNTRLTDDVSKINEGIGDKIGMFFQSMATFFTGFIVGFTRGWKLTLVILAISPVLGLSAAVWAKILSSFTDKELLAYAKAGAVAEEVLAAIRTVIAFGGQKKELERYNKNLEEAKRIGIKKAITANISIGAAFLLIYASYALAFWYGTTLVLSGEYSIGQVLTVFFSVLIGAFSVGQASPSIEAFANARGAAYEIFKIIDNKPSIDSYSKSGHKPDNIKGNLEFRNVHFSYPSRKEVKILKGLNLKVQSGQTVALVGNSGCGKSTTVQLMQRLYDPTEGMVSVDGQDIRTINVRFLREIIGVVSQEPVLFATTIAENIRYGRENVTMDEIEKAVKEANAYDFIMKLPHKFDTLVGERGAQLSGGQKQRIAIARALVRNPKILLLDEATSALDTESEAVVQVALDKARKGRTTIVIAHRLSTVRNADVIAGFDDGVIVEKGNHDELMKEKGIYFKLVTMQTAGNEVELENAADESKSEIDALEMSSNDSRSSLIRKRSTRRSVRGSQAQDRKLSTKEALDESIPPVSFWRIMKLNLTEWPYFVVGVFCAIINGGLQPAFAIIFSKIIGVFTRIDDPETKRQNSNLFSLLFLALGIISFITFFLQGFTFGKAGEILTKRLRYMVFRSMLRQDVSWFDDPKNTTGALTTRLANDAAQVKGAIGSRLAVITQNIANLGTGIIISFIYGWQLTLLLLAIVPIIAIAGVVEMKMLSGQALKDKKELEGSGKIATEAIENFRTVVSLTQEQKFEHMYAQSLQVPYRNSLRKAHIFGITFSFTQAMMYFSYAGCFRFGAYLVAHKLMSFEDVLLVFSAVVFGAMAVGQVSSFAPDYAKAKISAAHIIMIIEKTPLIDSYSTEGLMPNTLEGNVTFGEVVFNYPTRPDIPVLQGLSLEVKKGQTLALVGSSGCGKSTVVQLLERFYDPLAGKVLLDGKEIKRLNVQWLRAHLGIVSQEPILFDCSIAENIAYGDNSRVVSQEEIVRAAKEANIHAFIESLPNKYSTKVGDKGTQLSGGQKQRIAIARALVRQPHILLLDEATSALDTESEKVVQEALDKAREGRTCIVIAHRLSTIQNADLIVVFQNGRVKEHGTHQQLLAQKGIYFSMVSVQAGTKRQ

[4] = liver-stage malaria parasite growth inhibition, primary screen, cell-based, HepG2, luciferase luminescence, HepG2 viability (AID 624349; in the data active means parasite load remaining mostly below about 12%, no sharp cut-off; inactive means mostly above about 10%;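 further: 100% = mean of DMSO negative control wells on the same plate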); details: P. berghei liver stage in HepG2, luciferase luminescence, concentration not given here; parasite load remaining: stronger effect = lower value; viability: measured here: HepG2 viability without parasites
[5] = survival rescue of mitochondrial mutant cells in low glucose, primary screen, MELAS cybrids, Rieske KO mouse fibroblasts, CellTiter-Glo (AID 1508586;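 active means mean z-score across replicates of 1.96 or higher in either the MELAS or the Rieske mutant cell line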;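 further: z relative to plate mean and SD of compound and empty wells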)
[6] = viability rescue of complex I mutant cybrids, primary screen, cell-based, galactose medium, ATP luminescence (AID 1645843;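 active means z-score of at least 1.8 in each of two replicates, scored against plate mean and spread of sample wells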;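 further: positive z means more ATP and so rescue of galactose-driven cybrid death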); details: complex I mutant cybrid cells, 72 h, stronger effect = higher value
[7] = stronger effect = lower value, cell number ratio, induced over uninduced
[8] = measured here: relative caspase fold change +Dox/-Dox
[9] = measured here: total cells with miR-34 induction, stronger effect = lower value
[10] = measured here: total cells without miR-34 induction

With `CCCCC/C=C\C/C=C\C/C=C\C/C=C\CCCC(=O)NCCS(=O)(=O)O` the fold change [1, 7] was 0.96 (inactive), the fold change [1, 8] was 1.07 and the cell count [1, 9] was 5500. It also gave a cell count [1, 10] of 5730.
With `CC(C)CC(NP(=O)(O)OC1OC(C)C(O)C(O)C1O)C(=O)NC(Cc1c[nH]c2ccccc12)C(=O)O` (configuration not stated) the fold change ([1]; stronger effect = lower value) was 0.95 (inactive), the fold change [1, 8] was 0.289 and the cell count [1, 9] was 9030. For the same compound, the cell count [1, 10] was 9510.
In the case of `CC1OC(O[C@H]2C[C@@H](O)[C@]3(CO)[C@H]4[C@H](O)C[C@]5(C)[C@@H](C6=CC(=O)OC6)CC[C@]5(O)[C@@H]4CC[C@]3(O)C2)C(O)C(O)C1O` (some centres not stated), the fold change ([1]; stronger effect = lower value) is reported as 0.802 (inactive), the fold change [1, 8] is reported as 1.17 and the cell count [1, 9] is reported as 286. It also gave a cell count [1, 10] of 356.
For `COc1ccc(/C=C\c2cc(OC)cc(OC)c2)cc1`, the fold change [1, 7] was 1.08 (inactive), the fold change [1, 8] was 1.44 and the cell count [1, 9] was 1220. For the same compound, the cell count [1, 10] was 1130.
For `c1cc(N2CCNCC2)c2cc[nH]c2c1`, the fold change [1, 7] was 0.865 (inactive), the fold change [1, 8] was 1.51 and the cell count [1, 9] was 4820. For the same compound, the cell count [1, 10] was 5570.
With `COC[C@H]1OC(=O)c2coc3c2[C@@]1(C)C1=C(C3=O)[C@@H]2CCC(=O)[C@@]2(C)C[C@H]1OC(C)=O` the fold change ([1]; stronger effect = lower value) was 0.997 (inactive), the fold change [1, 8] was 1.29 and the cell count [1, 9] was 1550. The cell count [1, 10] was 1560 and the fold fluorescence [2] was 5.16 [at 116.7 µM] (inactive).
In the case of `CCCCCCCCCCCCCCCC(=O)OC[C@H](COP(=O)([O-])OCC[N+](C)(C)C)OC(=O)CCCC=O`, the fold change [1, 7] is reported as 0.934 (inactive), the fold change [1, 8] is reported as 2.44 and the cell count [1, 9] is reported as 5310. It also gave a cell count [1, 10] of 5690.
In the case of `CCCN(CCCN)N(O)N=O`, the fold change [1, 7] is reported as 1.05 (inactive), the fold change [1, 8] is reported as 0.825 and the cell count [1, 9] is reported as 5850. The cell count [1, 10] was 5540.
For `COC[C@H]([C@@H](O)[C@@H](O)C(=O)NCC[C@@H](C)c1nc(/C=C/C[C@H]2OC3(C[C@H](O)[C@H]2C)OC([C@@H](C[C@@H](O)[C@@H](C)[C@@H](O)[C@@H](C)/C=C(C)/C(C)=C/C=C/C(C)=C\C#N)OC)[C@@H](OP(=O)(O)O)C3(C)C)co1)N(C)C` (some centres not stated), the fold change ([1]; stronger effect = lower value) was 0.801 (inactive), the fold change [1, 8] was 1.44 and the cell count [1, 9] was 250. The cell count [1, 10] was 312 and the fold fluorescence [2] was 9.76 [at 5 µM] (inactive).
For `O[C@H]1[C@H]2[C@H](O)CCCN2C[C@H]1O`, the fold change ([1]; stronger effect = lower value) was 0.852 (inactive), the fold change [1, 8] was 1.17 and the cell count [1, 9] was 5340. It also gave a cell count [1, 10] of 6260.
For `C[C@H](N)C(=O)N[C@@H](C)C(=O)N[C@@H](Cc1ccccc1)C(=O)CCl` (H-Ala-Ala-Phe-CH2Cl), the fold change ([1]; stronger effect = lower value) was 0.806 (inactive), the fold change [1, 8] was 1.41 and the cell count [1, 9] was 2970. The cell count [1, 10] was 3680 and the fold fluorescence [2] was 4.89 [at 147.1 µM] (inactive).
For `CCCCC/C=C\C/C=C\C/C=C\C/C=C\CCCCOC(CO)CO`, the fold change [1, 7] was 0.983 (inactive), the fold change [1, 8] was 0.95 and the cell count [1, 9] was 5720. The cell count [1, 10] was 5810.
For `CCCCC/C=C\C/C=C\C/C=C\C/C=C\CCCC(=O)N[C@@H](C)C(=O)O`, the fold change [1, 7] was 0.941 (inactive), the fold change [1, 8] was 1.84 and the cell count [1, 9] was 5770. The cell count [1, 10] was 6140.
With `CO[C@@H]1C[C@@H](C[C@H]2CC[C@H](C)[C@H]([C@@H](C)C(=O)O)O2)O[C@]2(O[C@](C)([C@H]3CC[C@@](C)([C@@H]4O[C@@H]([C@H]5O[C@@](O)(CO)[C@H](C)C[C@@H]5C)C[C@@H]4C)O3)C[C@H]2C)[C@@H]1C` the fold change ([1]; stronger effect = lower value) was 0.993 (inactive), the fold change [1, 8] was 1.75 and the cell count [1, 9] was 1790. The cell count [1, 10] was 1800 and the fold fluorescence [2] was 5.68 [at 69 µM] (inactive).
In the case of `CCCCC/C=C\C/C=C\C/C=C\C/C=C\CCCC(=O)NCC(O)CC(=O)O` (configuration not stated), the fold change [1, 7] is reported as 1.07 (inactive), the fold change [1, 8] is reported as 1.27 and the cell count [1, 9] is reported as 5440. It also gave a cell count [1, 10] of 5070.
With `C[N+]1(C)[C@@H]2CC(OC(=O)C(CO)c3ccccc3)C[C@H]1[C@@H]1O[C@@H]12` (some centres not stated) the fold change ([1]; stronger effect = lower value) was 0.929 (inactive), the fold change [1, 8] was 1.43 and the cell count [1, 9] was 8500. For the same compound, the cell count [1, 10] was 9160.
With `CO/C1=C\C(C)=C\[C@@H](C)[C@@H](O)[C@@H](C)C/C(C)=C/C=C/[C@H](OC)[C@@H]([C@@H](C)[C@@H](O)[C@H](C)[C@@]2(O)C[C@@H](O)[C@H](C)[C@@H](C(C)C)O2)OC1=O` the fold change [1, 7] was 1.05 (inactive), the fold change [1, 8] was 1.29 and the cell count [1, 9] was 2990. The cell count [1, 10] was 2860 and the fold fluorescence [2] was 11.4 [at 8 µM] (inactive).
For `c1cc2ccsc2c(N2CCNCC2)n1`, the fold change [1, 7] was 0.937 (inactive), the fold change [1, 8] was 0.656 and the cell count [1, 9] was 5170. For the same compound, the cell count [1, 10] was 5520.
With `CCCCC/C=C\C/C=C\C/C=C\C/C=C\CCCC(=O)NCc1ccoc1` the fold change [1, 7] was 0.985 (inactive), the fold change [1, 8] was 1.68 and the cell count [1, 9] was 5700. For the same compound, the cell count [1, 10] was 5790.
For `CNCCCCCCN(C)N(O)N=O`, the fold change [1, 7] was 0.998 (inactive), the fold change [1, 8] was 0.973 and the cell count [1, 9] was 6040. For the same compound, the cell count [1, 10] was 6050.
With `CC1(O)C[C@@]23C[C@@H](O)[C@@]4(O)[C@@H](C[C@H](O)C4(C)C)[C@](C)(O)[C@@H]2CCC1[C@H]3O` (some centres not stated) the fold change ([1]; stronger effect = lower value) was 0.932 (inactive), the fold change [1, 8] was 1.15 and the cell count [1, 9] was 6010. The cell count [1, 10] was 6440.
For `Clc1ccc(C2CC3CCC2N3)cn1` (configuration not stated), the fold change ([1]; stronger effect = lower value) was 0.945 (inactive), the fold change [1, 8] was 1.19 and the cell count [1, 9] was 6010. The cell count [1, 10] was 6360 and the fold fluorescence [2] was 4.32 [at 239.6 µM] (inactive).
In the case of `O=C(NCCN1CCC2(CC1)C(=O)NCN2c1ccccc1)c1ccc2ccccc2c1`, the fold change [1, 7] is reported as 0.966 (inactive), the fold change [1, 8] is reported as 1.81 and the cell count [1, 9] is reported as 5740. The cell count [1, 10] was 5940.
With `COc1ccc(/C=C/C(=O)CC(=O)/C=C/c2ccc(OC)c(OC)c2)cc1OC` the fold change [1, 7] was 0.864 (inactive), the fold change [1, 8] was 0.752 and the cell count [1, 9] was 5430. The cell count [1, 10] was 6280.
With `CCNC(=O)[C@H]1O[C@@H](n2cnc3c(N)ncnc32)[C@@H](O)C1O` (some centres not stated) the fold change [1, 7] was 0.967 (inactive), the fold change [1, 8] was 0.965 and the cell count [1, 9] was 6150. It also gave a cell count [1, 10] of 6360.
For `CCCCC/C=C\C/C=C\C/C=C\C/C=C\CCCC(=O)NC(CO)CO`, the fold change [1, 7] was 0.961 (inactive), the fold change [1, 8] was 0.877 and the cell count [1, 9] was 5640. It also gave a cell count [1, 10] of 5870.
With `CCCCC/C=C\C/C=C\C/C=C\C/C=C\CCCC(=O)Nc1cccc(O)c1` the fold change [1, 7] was 0.942 (inactive), the fold change [1, 8] was 0.281 and the cell count [1, 9] was 5390. The cell count [1, 10] was 5720.
In the case of `CCCC[C@H]1C(=O)O[C@H](C)[C@H](NC(=O)c2cccc(NC=O)c2OC)C(=O)O[C@@H](C)[C@@H]1OC(=O)CC(C)C`, the fold change ([1]; stronger effect = lower value) is reported as 1.28 (inactive), the fold change [1, 8] is reported as 0.897 and the cell count [1, 9] is reported as 869. The cell count [1, 10] was 680 and the fold fluorescence [2] was 6.91 [at 93.5 µM] (inactive).
In the case of `N[C@H]1C[C@@H]1c1ccccc1`, the fluorescence slope change [3] is reported as 55% (active), the parasite load remaining [4] is reported as 52% (inactive) and 79.2% (inactive) and the viability [4] is reported as 46.6% and 238%. For the same compound, the fold change ([1]; stronger effect = lower value) was 0.858 (inactive), the fold change [1, 7] was 0.985 (inactive) and the fold change [1, 8] was 1.15 and 1.49. For the same compound, the cell count [1, 9] was 9050, the cell count [1, 10] was 9180 and 10500 and the z-score ([5]; MELAS cybrid survival, CellTiter-Glo 48 h, stronger effect = higher value) was 0.109 (inactive) and -0.281 (inactive). For the same compound, the z-score ([5]; Rieske KO mouse fibroblast survival, CellTiter-Glo 72 h) was -0.102 and -1.1 and the z-score [6] was 0.92 (inactive).
With `C=C1[C@@H](C)[C@H]2[C@H](Cc3ccccc3)NC(=O)[C@]23OC(=O)/C=C/[C@H](O)CCC[C@@H](C)C/C=C/[C@H]3[C@@H]1O` the fold change ([1]; stronger effect = lower value) was 1.14 (inactive), the fold change [1, 8] was 1.09 and the cell count [1, 9] was 1220. The cell count [1, 10] was 1060 and the fold fluorescence [2] was 6.64 [at 104.2 µM] (inactive).
In the case of `CCCCC/C=C\C/C=C\C/C=C\C/C=C\CCCC(=O)N[C@H](C)COP(=O)(O)O`, the fold change [1, 7] is reported as 1.03 (inactive), the fold change [1, 8] is reported as 0.754 and the cell count [1, 9] is reported as 5610. It also gave a cell count [1, 10] of 5460.
In the case of `CCCCC/C=C\C/C=C\C/C=C\C/C=C\CCCC(=O)NCCOP(=O)(O)O`, the fold change [1, 7] is reported as 0.994 (inactive), the fold change [1, 8] is reported as 0.95 and the cell count [1, 9] is reported as 5850. The cell count [1, 10] was 5880.
For `CCCC[C@@H](C)[C@@H](OC(=O)C[C@@H](CC(=O)O)C(=O)O)[C@H](C[C@@H](C)C[C@H](O)CCCC[C@@H](O)C[C@H](O)[C@H](C)N)OC(=O)C[C@H](CC(=O)O)C(=O)O`, the fold change ([1]; stronger effect = lower value) was 0.911 (inactive), the fold change [1, 8] was 1.82 and the cell count [1, 9] was 5520. The cell count [1, 10] was 6060.
